Screens as filed in PubChem.
CHX counter: Cycloheximide Counterscreen for Small Molecule Inhibitors of Shiga Toxin | cell reporter, cycloheximide protein synthesis inhibition counterscreen | max response, % | 300,000 tested, 12% active; in the data active = max response mostly above about 13%, no sharp cut-off; inactive = mostly below about 14%; note: read at 38.3 µM for the half of the compounds with a filed dose; 0% is about no effect
Pf growth 96h: Primary qHTS for delayed death inhibitors of the malarial parasite plastid, 96 hour incubation. P. falciparum luciferase reporter growth, 96 h. Potency, µM (highest dose often 28.7 µM), without a hit: top-dose activity change, negative = inhibition, most hits filed as inhibitors. 320,000 tested, 6.9% active. AID 504834, 2011; note: potency is the fitted concentration of half-maximal effect; % is set by controls: 0 for no effect and ±100 for the full control effect
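Cell-based qHTS: luciferase-tagged P. falciparum in erythrocytes (2% hematocrit, 0.05% parasitemia final) incubated with compounds for 96 hours, 37 C, 5% CO2; luciferase detection reagent then added and luminescence measured.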
NS1 function inh: qHTS Assay for Inhibitors of Influenza NS1 Protein Function | Potency, µM (top dose mostly 46.1 µM), without a hit: top-dose activity, positive = more growth | 270,000 tested, 0.4% active | AID 2326, 2010; calls by dose curve; note: potency is the fitted concentration of half-maximal effect; actives are rising curves; nearly all actives have a fitted effect of over 50% in size
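OD600 was taken as the measure of yeast growth restored by compound in an NS1-expressing S. cerevisiae strain. Cells had been washed out of glucose medium and diluted 1:100 into galactose -URA medium, pH 6.0.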
Shiga inhibitor: A qHTS for Small Molecule Inhibitors of Shiga Toxin | Vero cells, Shiga toxin protein synthesis inhibition reporter | AID 2315, 2010 | inhibition, % at 38.7 µM | 290,000 tested, 9.2% active; in the data active = inhibition mostly above about 28%, no sharp cut-off; inactive = mostly below about 43%; note: 0% is about no effect
Pf growth 48h: Primary qHTS for delayed death inhibitors of the malarial parasite plastid, 48 hour incubation | 310,000 tested, 5.9% active | Potency, µM (series often up to 28.7 µM), for inactives: at the top dose activity change, negative = inhibition, actives largely listed as inhibitors | AID 504832, 2011 | P. falciparum luciferase growth in erythrocytes, 48 h; note: potency is the fitted concentration of half-maximal effect; % is set by controls: 0 for no effect and ±100 for the full control effect
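Parasite viability was followed by luminescence of a genomically integrated firefly luciferase. Cultures held 0.1% parasitemia at 2% hematocrit (final), incubated under 5% CO2 at 37 C.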
Numbers without * were called inactive; ? = inconclusive; / = no result shown; [ ] = remark or other dose. Hits are enriched below; roughly 21% of the tested compounds scored in any of these assays. Unless noted, calls come from the whole dose curve; as a rule, active = well fitted inhibition curve with a large enough effect; inconclusive = small, poorly fitted or top-dose-only effect, or another doubt; inactive = no such curve, though single readings can be large or run the other way.

SMILES	CHX counter	Pf growth 96h	NS1 function inh	Shiga inhibitor	Pf growth 48h
CN1/C(=C\C(=S)NC(=O)c2ccccc2Cl)C(C)(C)c2ccccc21	-2.6	?	-2.8%	40.2	?
O=C(O)CN1C2=NCCCN2c2ccccc21	-0.8	27.0%	-0.9%	-6.3	14.5%
O=C(Nc1ccc(NC(=O)c2ccccc2Br)cc1)c1ccccc1	16.4	-1.8%	1.7%	15.5	41.3%
COCCNC(=O)C1CCN(S(=O)(=O)c2c(C)noc2/C=C/c2cccs2)CC1	3.1	48.5%	-2.5%	-3.5	?
CN(C)C1=NCCN1CC1CCCCCC1	/	37.9%	/	/	?
COc1ccc(C2NC(=O)CCC2[N+](=O)[O-])cc1 (configuration not stated)	-0.9	?	4.0%	/	15.2%
O=C(Cc1ccccc1)Nc1ccc(-c2nnc(-c3ccco3)o2)cc1	17.1*	101.8%	-0.2%	13.2	23.4%
CCn1nc(CC(=O)Nc2nnc(CC(=O)N3CCCC3)s2)c2ccccc2c1=O	4.7	0.0%	20µM*	24.1	18.5%
CCCc1sc(N/N=C/c2ccccn2)nc1-c1ccc(Br)cc1	6.1	9.2%	8.6%	19.2	1.65µM*
Cc1ccc(C(=O)c2sc3c(c2N)c(=O)[nH]c(=O)n3CCc2ccccc2)cc1	0.4	9.28µM*	23.8%	-14.3	?
CC(=O)c1ccc(NS(=O)(=O)c2cccc(C)c2)cc1	35.5*	/	11.2%	88.6*	40.8%
CC(C)(C)c1nnc(N/N=C/c2cc(Br)ccc2O)n(N)c1=O	-5.5	8.28µM*	-3.2%	-9.1	3.29µM*
Cc1ccc([C@@]2(C)CC/C(=N/N=C3\CC[C@](C)(c4ccc(C)c(C)c4)c4cc(C)c(C)cc43)c3cc(C)c(C)cc32)cc1C	/	/	-5.6%	/	/
COC(=O)c1c(NC(NC(C)=O)C(Cl)(Cl)Cl)sc2c1CCCC2 (configuration not stated)	5.8	10.4µM*	15.4%	13.7	?
Cc1ccc(-c2[nH]c(-c3ccc(C(=O)O)cc3)nc2-c2ccccc2)cc1	-2.4	10.4µM*	8.6%	-6.3	-32.1%
CCn1c(SCC(=O)Nc2ccccc2)nnc1-c1ccc(S(=O)(=O)N2CCOCC2)cc1	-1.1	?	-11.7%	14.9	5.22µM*
CSCC[C@H](N)C(=O)NC[C@H]1CC[C@H](C(=O)N[C@@H](Cc2ccccc2)C(=O)O)CC1	-2.4	16.8%	7.5%	-8.7	/
O=C(COc1nncc2ccccc12)NCC(F)(F)F	-3.1	20.6%	/	-8.5	-7.9%
CCN(CC)S(=O)(=O)c1cc(NC(=O)CCCOc2ccc(C(C)=O)cc2)ccc1C	-1.5	-11.3%	-13.6%	-10.7	-28.0%
O=C1C(Nc2ccc(O)cc2)=C/C(=N/S(=O)(=O)c2cccs2)c2ccccc21	20.9*	0.465µM*	/	20.4	?
Cc1cc(CNC(=O)c2ccc(C)c([N+](=O)[O-])c2)c2ccccc2n1	-1.9	?	-6.3%	-13.0	0.0%
O=S(=O)(Nc1cc(C(F)(F)F)ccc1N1CCOCC1)c1ccccc1	-3.1	?	3.3%	-1.2	?
O=C(/C=C/c1ccc(F)cc1)c1cc(Br)ccc1O	15.0*	-1.2%	-0.4%	77.4*	12.8%
NC(=O)c1ccc(-c2noc(-c3cccc(Cl)c3)n2)cc1	/	138.6%	/	/	141.8%
CCOc1cccc(CN2CCCC(C(=O)c3cc(Cl)ccc3OC)C2)c1O (configuration not stated)	-2.7	-27.7%	0.0%	-3.3	1.65µM*
SMILES	CHX counter	Pf growth 96h	NS1 function inh	Shiga inhibitor	Pf growth 48h
CCOc1cccc(CN2CCCC(N3CCN(c4cccc(Cl)c4)CC3)C2)c1O (configuration not stated)	-1.6	3.7µM*	8.5%	-5.3	?
COc1ccc(C2(c3ccc(O)cc3O)CC(c3ccccc3Cl)NC(=S)N2)cc1 (configuration not stated)	-2.8	-0.8%	0.7%	-11.3	11.7µM*
CCc1ccc(NC(=O)CN(c2cccc(C)c2)S(C)(=O)=O)cc1	12.2	40.7%	-2.9%	-5.3	/
COc1cc(NC(=O)CCc2nnc3ccc(N4CCC(C)CC4)nn23)cc(OC)c1	9.7	1.85µM*	3.7%	2.0	-16.2%
CCCC(=O)NC(=S)Nc1ccc(N2CCN(C(=O)c3cccs3)CC2)cc1	10.0	-6.0%[5.75 µM]	/	-3.9	?
Cc1oc(-c2ccccc2Cl)nc1CS(=O)CC(=O)NC1CC1 (configuration not stated)	-0.3	?	19.8%	14.9	13.5%
CC(=O)NC(c1ccco1)c1cc(Cl)c2ccc(N3CCCCC3)nc2c1O (configuration not stated)	/	-22.5%	/	/	-26.2%
CN(CC(=O)NCCCN1CCOCC1)S(=O)(=O)c1cc(Cl)ccc1Cl	-4.1	18.9%	3.9%	-4.2	7.8%
O=C(c1ccc(C(F)(F)F)cc1)C1CCCN(C(=O)CCn2cncn2)C1 (configuration not stated)	18.0	?	3.1%	6.2	4.1%
Cc1cccc(N(CC(=O)Nc2ccccc2-c2ccccc2)S(=O)(=O)c2ccccc2)c1C	7.1	7.6%	?	14.7	8.28µM*
O=C(O)Cn1cc(C(=S)N2CCCCC2)c2ccccc21	5.6	8.28µM*	/	-4.7	-0.8%
Cc1cc(C)cc(NC(=O)Cn2c(SCc3cc(C)ccc3C)nc3ccncc32)c1	75.6*	111.8%	2.0%	89.2*	2.9%
Brc1c(CSc2nnc(-c3ccco3)o2)nc2ccccn12	22.3*	-19.0%	-129.2%	55.7	/
Cc1ccc(-c2csc(NC(=O)C3=COCCO3)n2)cc1	42.0*	175.3%	-8.4%	51.4*	131.5%
CCc1cc2c(-c3ccccc3)cc(=O)oc2cc1OCC(C)=O	-2.7	13.1µM*	-55.2%	/	-23.6%
Cn1c(-c2cccs2)nc2ccccc21	34.8*	-6.7%	/	124.6*	255.0%
C/C(CC(=O)Nc1cc(Cl)ccc1Cl)=N\NC(=O)c1ccccc1Br	9.3	1.5%	/	11.9	?
COCc1cc(C)nc(N/N=C/c2ccc(-c3ccc(Cl)cc3[N+](=O)[O-])o2)c1C#N	0.5	36.6%	/	-10.9	-14.2%
Cc1ccnc(NS(=O)(=O)c2ccc(NC(=O)C3CCCCC3C(=O)O)cc2)n1 (configuration not stated)	-3.0	2.94µM*	-9.2%	22.0	27.0%
c1ccc(NC2=Nc3ccccc3CC2)cc1	36.8*	?	-5.2%	44.5*	/
